D2 antagonist: D2 dopamine receptor (human) antagonism. P14416. HEK293 TREx D2 cells, calcium flux, dopamine EC80. inhibition, % at 10 µM. actives 2% (n = 340,000); in the data active = inhibition above about 30%; inactive = below that, where a call was filed; note: 0% is about no effect
Target sequence (P14416 whole entry, looked up): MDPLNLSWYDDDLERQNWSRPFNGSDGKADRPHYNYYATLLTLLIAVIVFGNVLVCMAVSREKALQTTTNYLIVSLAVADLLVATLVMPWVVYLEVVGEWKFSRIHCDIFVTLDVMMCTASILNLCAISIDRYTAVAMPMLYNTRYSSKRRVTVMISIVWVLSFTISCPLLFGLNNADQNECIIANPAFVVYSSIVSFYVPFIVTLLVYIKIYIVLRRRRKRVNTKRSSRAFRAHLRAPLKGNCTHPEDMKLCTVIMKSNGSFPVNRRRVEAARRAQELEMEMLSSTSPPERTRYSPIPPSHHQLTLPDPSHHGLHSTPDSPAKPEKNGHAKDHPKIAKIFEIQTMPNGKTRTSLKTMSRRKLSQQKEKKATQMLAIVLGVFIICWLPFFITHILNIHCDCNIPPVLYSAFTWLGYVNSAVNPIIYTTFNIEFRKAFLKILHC
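Antagonism is scored as inhibition of an EC80 dopamine-evoked calcium signal in a force-coupled, tetracycline-inducible HEK293 T-REx D2 line, with compound present 180 s before agonist.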
D2 ag-1: agonists of human D2 dopamine receptor (beta-arrestin); P14416; activation, % (concentration not given with the values); AID 624465; actives 0.084% (n = 360,000); DiscoveRx PathHunter D2 beta-arrestin, luminescence, 90 min; 100% = 57 uM dopamine signal; in the data active = activation above about 40%; inconclusive = between about 15% and that limit
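Agonist mode: compounds alone added to overnight-plated D2 PathHunter cells for 90 min at 37 C, with 57 uM final dopamine (EC100) defining full response. Beta-arrestin recruitment detected by chemiluminescent reagent, read after 1 h at ambient temperature.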
D2 PAM-1: human D2 receptor positive allosteric modulation. DiscoveRx D2 beta-arrestin cells, luminescence, 90 min; 100% = 57 uM dopamine signal. potentiation, % (no concentration beside the values). P14416. actives 0.23% (n = 360,000); in the data active = potentiation above about 50%; inconclusive = mostly about 30% to 49%
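PathHunter D2 cells, attached overnight at 37 deg C, received compound in DMSO plus dopamine at EC20 (50 nM final) for 90 min at 37 deg C. Beta-arrestin recruitment was read as luminescence after 1 h with detection reagent at ambient temperature.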
D2 ag-2: agonists of human D2 dopamine receptor | P14416 | HEK293 T-REx D2 cells, calcium flux agonist mode | activation, % at 2 µM | actives 0.53% (n = 340,000) | AID 485358;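 active = activation over 3 SD above normal in the single-dose calcium agonist read, cut at about 30% in these data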; note: 0% is about no effect
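Tetracycline-induced HEK293 Trex cells with D2 receptor force-coupled to calcium signaling, plated overnight at 30 C and loaded with no-wash calcium dye. Calcium flux read kinetically for 180 s after compound addition; responses flag agonists.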
D2 PAM-2: positive allosteric modulators of human D2 dopamine receptor; actives 0.34% (n = 340,000); HEK293 T-REx D2, calcium flux, EC20 dopamine potentiation; potentiation, % at 10 µM; AID 485347;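 active = potentiation over 3 SD above the plate norm, cut at about 30% in these data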; note: 0% is about no effect
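Using a no-wash calcium dye in inducible, force-coupled HEK293 Trex cells expressing D2, we tracked fluorescence each second for 180 s after compound, then for 180 s after EC20 dopamine to detect augmented signalling.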
* = called active by the depositor; ? = inconclusive; . = no result given. The list is not random: actives were taken first. Their share in the collection is about 2.4%.

SMILES	D2 antagonist	D2 ag-1	D2 PAM-1	D2 ag-2	D2 PAM-2
COc1ccccc1N(CC(=O)NC1CCCC1)C(=O)CCC(=O)Nc1ccccn1	-15	-2	-5	-3	.
COC(=O)C1=C(C(=O)OC)[C@@H]2N(C)c3ccc(OC)cc3[C@@]23C[C@@H](C(=O)OC)N(S(=O)(=O)c2ccc([N+](=O)[O-])cc2)C3=N1	5	?	3	1	-7
COc1ccc(CC(=O)Nc2cc(S(=O)(=O)N3CCCCC3)ccc2C)cc1	31*	-5	-35	0	0
N/C(=N\N=C/c1ccc(F)cc1)N/N=C\c1ccc(F)cc1	40*	4	-44	-2	4
COc1ccc(C2Nc3cccc4cccc(c34)N2)cc1Br	.	7	54*	.	16
NC(=O)c1ccc(N2CCN(c3ccccc3F)CC2)c([N+](=O)[O-])c1	-16	-3	-4	0	41*
CC1Cc2cc(/C(O)=C3/C(=O)C(=O)N(CCN4CCOCC4)C3c3ccc(N(C)C)cc3)ccc2O1 (stereo not given)	-4	-1	-5	0	-3
COc1cc(C(=O)O/N=C(\N)Cc2ccc([N+](=O)[O-])cc2)cc(OC)c1OC	3	?	?	0	0
O=c1[nH]c(CN2CCN(Cc3ccccc3)CC2)nc2scc(-c3ccccc3)c12	69*	-2	-6	0	-24
CC(=O)O/N=C/c1c(N2CCOCC2)n(C)c2ccccc12	.	13	62*	.	.
Oc1ccc[n+](/C=C\c2ccccc2)c1	38*	0	-10	0	14
CCOC(=O)Cc1c(C)nc2c(-c3ccccc3)c(C)[nH]n2c1=O	-10	2	-18	0	34*
Cc1c(Br)c([N+](=O)[O-])nn1CC(=O)N1CCCc2ccccc21	11	-4	-11	0	34*
CS(=O)(=O)c1ccc2nc(NC(=O)c3cc([N+](=O)[O-])cc([N+](=O)[O-])c3)sc2c1	7	?	99*	1	1
CC1=C(C(=O)OCc2ccccc2)C(c2ccccc2)NC(=O)N1 (stereo not given)	3	14	53*	0	5
OCCN1CCN(CCCN2c3ccccc3Sc3ccc(Cl)cc32)CC1	86*	1	-30	1	-29
COc1ccc(NC(=O)CCCN2C(=O)CN(C)C2=O)cc1Cl	-7	-1	7	1	9
Cc1c(Cl)cccc1NC(=O)Cn1cnc2nc3c(cc2c1=O)CCCC3	.	.	.	1	3
O=C(c1cc2ccc([N+](=O)[O-])cc2oc1=O)N1CCOCC1	8	0	2	0	-11
CCN(CC)S(=O)(=O)c1ccc(Cl)c(C(=O)Nc2ccc(Cl)cc2[N+](=O)[O-])c1	-9	12	63*	-1	3
COc1cccc(N=c2oc3cc(O)ccc3cc2C(=O)NCC2CCCO2)c1 (stereo not given)	1	-1	-4	0	10
O=C(COc1ccccc1-c1nc(-c2ccccc2)no1)Nc1cccc([N+](=O)[O-])c1	.	.	.	-1	-3
COc1ccc(C2CC(c3cc(Br)ccc3F)n3nnnc3N2)cc1 (stereo not given)	12	0	19	0	34*
O=c1cc(C(Cl)(Cl)Cl)oc2c1ccc1ccccc12	23	10	85*	0	-7
CC(C)(C)C1(c2ccccc2)NC(=O)N(CC(=O)N2CCOCC2)C1=O (stereo not given)	44*	2	10	0	-17
SMILES	D2 antagonist	D2 ag-1	D2 PAM-1	D2 ag-2	D2 PAM-2
Nc1cc(=O)[nH]c(SCC(=O)Nc2ccc(Oc3ccccc3)cc2)n1	-9	-2	-3	0	17
Oc1ccc(-c2nc(-c3ccc(O)c(O)c3)cs2)cc1	-5	14	50*	3	-5
Cc1nn(CC(=O)NCCCN2CCN(C)CC2)c(=O)c2cc(-c3ccccc3)nn12	4	2	-16	0	30*
O=C(O)C1=CC2C=C(Cl)C=CC2OC1=O (stereo not given)	.	1	4	.	.
Cc1cc(NC(=O)CN2C(=O)N(C)C3(CCCCC3)C2=O)ccc1Br	33*	-2	0	1	-12
COc1cc2cc(C)c(Br)c(OC)c2cc1OC	.	4	4	.	.
COc1cccc(COC(=O)CSCC(=O)Nc2ccc(C)cc2)c1OC	.	-1	-14	.	.
CC1=C(C)CC(C(=O)Nc2nc(-c3ccc(C)cc3C)c(C)s2)C(C(=O)O)C1 (stereo not given)	-8	4	60*	0	-5

Screening data: PubChem BioAssay, National Center for Advancing Translational Sciences (NCATS)
